For 16 molecules, inhibition results are on record in ChEMBL document CHEMBL3433997, “St. Jude Leishmania screening dataset” (2016).

The target in the assay is Glucose transporter (Leishmania mexicana) (UniProt O61059). Put plainly: ST_JUDE_LEISH: Cytotoxicity at 2uM final concentration against transgenic Leishmania Mexicana promastigotes LmGT2 that are glucose transport deficient and complemented with the L. Mexicana glucose transporter 2. Activity is measured by DNA content using SYBR green in vitro. The format is functional.
The term inhibition denotes the relative decrease from the control value, in per cent. Turning to `COc1cccc(C(=O)NCCOc2ccccc2)c1Oc1ccccc1`, the inhibition is 5.15%.

As for `Nc1nc(N)c2cc(Cc3ccccc3Cl)cnc2n1`, the inhibition was found to be 1.45%.

On to `O=[N+]([O-])c1cccc(-n2nc(NCc3ccc(Cl)cc3)nc2-c2ccc(F)c(C(F)(F)F)c2)c1`, for which the inhibition was 0.17%.

For the molecule `CC(=O)Nc1ccc(C(=O)Nc2cccc(-c3ccc(-c4nc5cc(C(F)(F)F)ccc5[nH]4)cc3)c2)cn1`, the inhibition is 3.05%.

On to `O=C(NC(=S)NCc1ccncc1)c1ccccc1`, for which the inhibition amounted to 1.6%.

Regarding `Cc1cccc2nc(-c3ccc(-c4ccc(C(=O)NCCN5CCCC5)cc4)s3)[nH]c12`, the inhibition is -0.1%.

Turning to `O=S1(=O)C=C(c2ccccc2)CC1`, the inhibition was 1.41%.

As to `CN(c1ccc(NC(=O)Nc2cc(C(C)(C)C)on2)cc1)c1ccnc(NCCN2CCOCC2)n1`, the inhibition is 5.4%.

On to `CN1CCCC1CCCOC(=O)c1ccc(N)cc1` (stereo unspecified), for which the inhibition was found to be 2.42%.

`NC(=O)c1sc(-n2cnc3ccc(C(=O)NCCN4CCOCC4)cc32)cc1OCc1ccccc1C(F)(F)F`: the inhibition is -0.32%.

`O=C(CC1CCCC1)N(Cc1ccc(-c2ccc(CNC3Cc4ccccc4C3)cc2)cc1)CC1CCCCN1` (stereo unspecified): the inhibition amounted to 2.06%.

With `O=C(Nc1ccc(N2CCN(Cc3ccccc3Cl)CC2)cc1)c1ccc([N+](=O)[O-])o1`, the inhibition was 11.1%.

Regarding `CCN(CC)CCNC(=O)/C(=C/C=C/c1cc2cc(Cl)c(Cl)cc2[nH]1)OC`, the inhibition was -1.46%.

Take `O=C(Nc1cccc(-c2ccc(CN3CCCC3)cc2)c1)c1ccc(F)cc1`: the inhibition was 0.64%.

Take `Cc1ccc(NC(=O)NC2CCN(c3ccnc4ccccc34)C2)cc1` (stereo unspecified): the inhibition was 7.34%.

`CCCCCN1CCCC1CNS(=O)(=O)c1cccc(C(=O)Nc2cccc(C(F)(F)F)c2)c1` (stereo unspecified): the inhibition came to 5.05%.
